In PubChem BioAssay (NCATS) one finds Potency, activity change, negative = viability loss and outcome data, which are given here for 8 molecules.

Records with an inconclusive call do not appear. A call without a number means that no potency is given here. A number with no mark means an inactive call. The source made the active and inactive calls. Calls follow the shape of the dose curve; as a rule, active = well fitted inhibition curve with a large enough effect; inconclusive = small, poorly fitted or top-dose-only effect; inactive = flat fitted curve, though single readings scatter.
Potency is read from the fitted curve at half-maximal effect.

The test can be described thus: Primary qHTS for inhibitors of nuclear receptor binding SET domain protein 2 (NSD2) in an isogenic RCH-ACV NSD2 p.E1099K mutant (9B) (AID 1645876). Also: nearly all actives have a fitted effect of over 70% in size. To be noted: RCH-ACV (leukaemia line) NSD2 E1099K (9B) viability, CellTiter-Glo, 72 h; series mostly up to 44.9 µM.
Turning to `C=C[C@H]1C(O[C@@H]2O[C@H](CO)[C@@H](O)[C@H](O)[C@H]2O)OC=C2C(=O)N3CCc4c([nH]c5ccccc45)C3CC21` (stereo partly drawn), the Potency result was “inactive”.

Regarding `COC(=O)c1cc(OC)cc(OC)c1C(=O)c1c(OC)cc2c(c1O)C1CCCC(C)(O2)O1` (stereo not drawn), the Potency entry was “inactive”.

For the molecule `COc1cc2occc2c(O[C@@H]2O[C@H](CO)[C@@H](O)[C@H](O)[C@H]2O)c1CCC(=O)O`, the Potency entry was “inactive”.

In the case of `COC(=O)C1(C)c2[nH]c3ccccc3c2CCN1C(=O)CCl` (stereo not drawn), the Potency is 2.58 µM (active).

As to `CC1(C)CC[C@]2(C(=O)O[C@@H]3O[C@H](CO)[C@@H](O)[C@H](O)[C@H]3O)CC[C@]3(C)C(=CCC4[C@@]5(C)CC[C@H](O[C@@H]6O[C@H](C(=O)O)[C@@H](O)[C@H](O[C@@H]7O[C@H](CO)[C@H](O)[C@H](O)[C@H]7O)[C@H]6O)C(C)(C)C5CC[C@]43C)C2C1` (stereo partly drawn), the activity change, negative = viability loss was -8.36% [at 9.23 µM].

As to `CC1OC(O[C@H]2CC[C@@]3(C)C(CC[C@]4(C)C3CC=C3C5CC(C)(C)CC[C@]5(C(=O)OC5OC(CO)C(OC6OC(COC7OCC(O)C(O)C7O)C(O)C(O)C6O)C(O)C5O)CC[C@]34C)C2(C)C)C(O)C(O)C1OC1OCC(OC2OCC(O)C(O)C2O)C(O)C1O` (stereo partly drawn), the outcome is “inactive [at 9.23 µM]”.

As to `C=C[C@H]1[C@H](O[C@@H]2O[C@H](CO)[C@@H](O)[C@H](O)[C@H]2O)OC=C(C(=O)OC)[C@H]1C[C@@H]1c2cc(O)c(O)cc2CCN1C(C)=O`, the Potency result is “inactive”.

Regarding `N#C[C@@H]1C[C@H](F)CN1C(=O)CNC1[C@H]2CN(C(=O)c3ccc(F)cc3)C[C@@H]12` (stereo partly drawn), the Potency result is “inactive”.
